This is one part of a sample in which hits are shown more often than they occur.
Cycloheximide cs – affects cycloheximide protein synthesis inhibition readout, counter-screen. cell reporter, cycloheximide protein synthesis inhibition counterscreen. max response, %. actives 12% (n = 300,000). AID 2314; in the data active = max response mostly above about 13%, no sharp cut-off; inactive = mostly below about 14%; also: read at 38.3 µM for the half of the compounds with a filed dose
LmPK inhibitor – inhibitors of Leishmania mexicana pyruvate kinase; Q27686; Potency, µM (titrated, usually from 57.5 µM), usual class: inhibitors; purified LmPK, Kinase-Glo ATP luminescence, 1 h; actives 0.37% (n = 290,000); AID 1721
Target sequence (Q27686 whole entry, looked up): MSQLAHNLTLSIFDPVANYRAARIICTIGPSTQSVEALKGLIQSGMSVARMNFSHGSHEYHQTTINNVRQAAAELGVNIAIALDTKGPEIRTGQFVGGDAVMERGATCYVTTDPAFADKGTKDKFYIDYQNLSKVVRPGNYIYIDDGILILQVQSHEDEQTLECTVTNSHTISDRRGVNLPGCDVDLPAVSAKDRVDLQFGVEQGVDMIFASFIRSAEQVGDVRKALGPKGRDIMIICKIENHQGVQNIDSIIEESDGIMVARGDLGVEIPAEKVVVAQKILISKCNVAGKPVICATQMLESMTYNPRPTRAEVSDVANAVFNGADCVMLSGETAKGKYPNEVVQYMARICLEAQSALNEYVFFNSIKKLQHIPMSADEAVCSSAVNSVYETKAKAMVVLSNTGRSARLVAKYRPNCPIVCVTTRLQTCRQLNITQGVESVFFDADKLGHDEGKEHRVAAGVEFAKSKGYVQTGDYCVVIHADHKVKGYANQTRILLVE
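qHTS format; LmPK 0.1 nM; substrates PEP 0.5 mM and ADP 0.1 mM. One-hour room-temperature incubation, then coupled luciferase luminescence; 0.5 nM enzyme wells mark activation.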
Shiga inhibitor – Shiga toxin inhibition. Vero cells, Shiga toxin protein synthesis inhibition reporter. inhibition, % at 38.7 µM. actives 9.2% (n = 290,000). AID 2315; in the data active = inhibition mostly above about 28%, no sharp cut-off; inactive = mostly below about 43%
FBPA Giardia inh – Giardia lamblia aldolase inhibition. A8B2U2. purified Giardia FBPA. Potency, µM (doses to about 59.6 µM), actives largely listed as inhibitors. actives 0.71% (n = 290,000). AID 2451; also: nearly all actives have a fitted effect of over 55% in size
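40 nM FBPA preincubated 10 min at RT with compound (up to 57.5 uM final), then substrate plus GAPDH/TPI/NAD/arsenate coupling and diaphorase/resazurin added. Fluorescence read after 20 min at RT, 525/598 nm.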
RE007 growth inh – less growth of the S. pombe RE007 Vpr strain; S. pombe RE007 Vpr strain, BacTiter-Glo ATP luminescence, 24 h; Potency, µM (highest dose often 92.2 µM), actives largely listed as inhibitors; actives 0.21% (n = 360,000); AID 651644; active = well fitted falling curve with a large enough effect; inconclusive = small, poorly fitted or top-dose-only effect; inactive = no such curve, though single readings can be large or run the other way; also: nearly all actives have a fitted effect of over 50% in size
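Fission yeast RE007 carrying one integrated HIV-1 vpr copy, seeded at OD 0.01 in PMG+AL medium with 23 nL pinned compound. Grown 24 h at 30 degrees; viability read by BacTiter-Glo luminescence after 5 min.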
Tb PYK inh – inhibitors of Trypanosoma brucei pyruvate kinase; TbPYK enzyme, Kinase-Glo Plus ATP luminescence, 45 min; Potency, µM (top dose mostly 76.8 µM), most hits filed as inhibitors; actives 0.12% (n = 410,000); also: nearly all actives have a fitted effect of over 50% in size
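Luminescent Kinase-Glo Plus end-point after 45 min room-temperature reaction of T. brucei pyruvate kinase started with 130 uM ADP (final). Buffer TEA 50 mM pH 7.2 with KCl, MgCl2, BSA, Tween-20; titration-based qHTS with fitted concentration-effect curves.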
A number is an active result; i = inactive; ? = inconclusive; nt = no result given; ! = not active in a repeat; [ ] = another dose, or the depositor's remark. Unless noted, calls follow the shape of the dose curve; as a rule, active = well fitted curve in the direction sought with a large enough effect; inconclusive = small, poorly fitted or top-dose-only effect, or another doubt; inactive = no such curve, though single readings can be large; an effect the other way counts as inactive or inconclusive.

SMILES	Cycloheximide cs	LmPK inhibitor	Shiga inhibitor	FBPA Giardia inh	RE007 growth inh	Tb PYK inh
Cc1cccc(OCC(=O)OCC(=O)N2CCCc3ccccc32)c1C	nt	nt	nt	nt	i	i
N#C/C(=C/c1cccnc1)c1ccccc1	i	i	nt	i	?	i
CCSC1=NC2(CCN(C(=O)NC3CCCCC3)CC2)N=C1c1ccc(C)cc1	nt	nt	nt	nt	nt	i
Cc1cc(Cl)ccc1OCc1cc(=O)n2c3c(sc2n1)CCCC3	nt	nt	nt	nt	nt	i
CCOC(=O)N/N=C\c1ccccc1OC/C=C/c1ccccc1	34	i	55	i	i	i
O=C(c1csnn1)N1CCC2(CCCN(c3ccccc3)C2)CC1	nt	nt	nt	i	nt	i
COCCN(Cc1cc2cc(C)cc(C)c2nc1Cl)C(=O)Nc1ccccc1	16	i	i	i	i	i
COc1ccc(CC(=O)Nc2nc(-c3cc(OC)ccc3OC)cs2)cc1	i	i	i	i	i	i
Cc1ccc(-n2ncc3c(N4CCN(CCO)CC4)ncnc32)cc1Cl	nt	nt	nt	nt	nt	i
CC[C@H](C)[C@H](NC(=O)[C@H](CC(C)C)NC(=O)[C@@H](N)CO)C(=O)NCC(=O)N[C@@H](CCCCN)C(=O)N[C@H](C(=O)O)C(C)C	i	nt	i	i	nt	nt
O=C(NCc1ccc2c(c1)OCO2)c1ccc(Br)o1	i	i	i	i	i	i
CC1CN=C(N(C(=O)Nc2ccccc2)C(C)C)S1 (centres undefined)	i	i	i	i	i	i
O=C(Nc1nc(-c2cccs2)cs1)c1ccc(Cl)cc1	i	i	i	i	?	i
CCc1c(C)nc2cc(-c3ccc(OC)cc3)[nH]n2c1=O	32	i	130	i	i	i
Nc1cc(C(=O)c2cccs2)ccc1Cl	17	i	i	i	i	i
Cc1cc(Cl)ccc1NC(=S)Nc1ccccn1	33	i	23	i	i	i
O=C(Nc1nc(COc2ccccc2)cs1)C1CCC1	37	i	89	i	?	i
COC(=O)N1C(=O)[C@](c2ccccc2)(C2CCCCC2)N1C(=O)OC	i	i	i	i	i	i
O=C(O)CC/C(=C\c1ccc2c(c1)OCO2)c1nc2ccccc2s1	33.6	i	i	i	i	i
COc1ccc(C(=O)N=c2sc3cc(Cl)ccc3n2C)cc1	nt	nt	nt	nt	nt	i
COc1cccc(CNC(=O)CCCn2nc(C)c3sc4ccccc4c3c2=O)c1	nt	nt	nt	nt	nt	i
COC(=O)c1cc[n+](CC(=O)c2ccccc2)cc1	26	i	i	i	i	i
CC(C)(C)NC(=O)CSc1nnc(-c2c[nH]c3ccccc23)o1	28	i	65	i	i	i
CCS(=O)(=O)Nc1cccc(C2=NN(S(C)(=O)=O)C(c3ccccc3)C2)c1 (centres undefined)	i	i	i	i	i	i
O=C(Nc1ccc(-c2nc3ncccc3o2)cc1)c1ccco1	27.3	i	65.7	i	i	i
SMILES	Cycloheximide cs	LmPK inhibitor	Shiga inhibitor	FBPA Giardia inh	RE007 growth inh	Tb PYK inh
COc1ccc(NC(=O)CCNS(=O)(=O)c2ccc3c(c2)CCCC(=O)N3)cc1	nt	nt	nt	nt	nt	i
CCOC(=O)c1c(C)[nH]c(CCC(=O)NCc2ccccc2Cl)c1C	nt	nt	nt	nt	nt	i
CCOCCCN(Cc1ccco1)S(=O)(=O)c1cc2c(cc1Cl)NC(=O)CO2	nt	nt	nt	nt	nt	i[15.4 µM]
O=C(/C=C/c1cccc(Cl)c1)N1CCC(Cc2ccccc2)CC1	12	i	54	i	i	i
CC(C)c1ccc(NC(=O)COc2ccc(C3SCCS3)cc2)cc1	i	i	i	i	i	i
C=CCn1c(O)c(/C=C2/C=c3ccccc3=N2)c(=O)[nH]c1=S	i	i	nt	i	i	i
O=C(Nc1cccc(F)c1)c1ccc(Br)o1	60	i	77	i	i	i
CC[C@H](C)[C@@H](NC(=O)O[C@@H]1Cc2cc(OC)ccc2O[C@H]1c1cccc(OC)c1)C(=O)OC	nt	nt	nt	i	nt	nt
CC1COCC(C)N1C1=C(Cl)C(=O)c2ccccc2C1=O (centres undefined)	nt	nt	nt	nt	39.8µM	22.4µM
COCCNC(C(=O)Nc1ccc(C)cc1[N+](=O)[O-])c1ccccc1 (centres undefined)	27.8	i	i	i	i	i
O=C(OCc1cc(=O)n2c(n1)sc1ccccc12)c1cccc(O)c1	23	i	49	i	i	i
COc1cccc(Cn2c(=O)c(-c3cc(F)cc(F)c3)nc3cnc(N(C)C)nc32)c1	nt	nt	nt	i	nt	nt
O=C(Nc1ccc(OC(F)(F)F)cc1)c1ccc2ccccc2n1	41.9	i	i	i	i	i
O=[N+]([O-])c1ccc2nonc2c1Nc1ccccc1	23	i	i	i	i	i
N=C1/C(=C/c2ccc(OCc3ccccc3)cc2)C(=O)N=C2SC(CC(=O)N3CCOCC3)=NN12	15	i	i	i	i	i
COc1ccc(-c2noc(-c3ccoc3C)n2)cc1OC	i	i	i	i	i	i
Cc1ccc(CNC(=O)c2cccc(NC(=O)N3CCSc4ncccc43)c2)cc1	nt	nt	nt	nt	nt	i
CCNC(=S)N/N=C/c1ccc(OCc2ccc(C(=O)OC)cc2)cc1	i	i	i	i	i	i
NCCC[C@@H](CC(=O)N[C@@H]1CCCC[C@H]1C(=O)N[C@H](CC(=O)N[C@@H](CCC(=O)O)CC(=O)O)Cc1ccccc1)NC(=O)C[C@H](Cc1ccccc1)NC(=O)[C@@H]1CCCC[C@H]1N	nt	nt	nt	i	nt	nt
O=C(Nc1cccc(C(F)(F)F)c1)C1CCN(S(=O)(=O)c2cccc3nsnc23)CC1	nt	nt	nt	nt	nt	i
Cc1ccc(C(=O)NC2CCCCCC2)cc1S(=O)(=O)N1CCOCC1	28	i	i	nt	i	i
CC(NC(=O)CCc1nnc(CCCc2ccccc2)o1)c1ccccc1 (centres undefined)	29	i	94	i	i	i
CN1CCN(c2ncc3nc(-c4ccccc4)c(=O)n(Cc4ccc(F)cc4)c3n2)CC1	nt	nt	nt	i	nt	i
COC(=O)c1c(-c2ccccc2)csc1NC(=O)c1ccco1	71	i	153	i	i	i
S=c1[nH]nc(Cc2n[nH]c(=S)n2-c2ccccc2)n1-c1ccccc1	i	i	i	i	i	?
SMILES	Cycloheximide cs	LmPK inhibitor	Shiga inhibitor	FBPA Giardia inh	RE007 growth inh	Tb PYK inh
CC1SCC(NC(=O)c2ccc(Cl)cc2)CS1 (centres undefined)	28.9	i	48.8	i	i	i
Fc1ccc(-c2csc(N3CCC(c4ccccc4)C3)n2)cc1 (centres undefined)	76	i	94	i	i	?
CCSc1nc(=S)n(-c2ccccc2)c(C)c1C(C)=O	i	i	i	i	i	i
Cc1ccc(C(=O)/C=C/Nc2ccc3c(c2)OCO3)cc1	61.1	i	164.3	i	i	i
Cc1ccc(C(=O)NCCc2csc(C)n2)cc1	27	i	55	i	i	i
COc1ccc(C(=O)NC(=S)NCc2ccco2)cc1OC	i	i	i	i	i	i
CCNC(=S)NNC(=O)c1ccoc1C	i	i	i	i	i	i
COCC(=O)n1nc(-c2ccc(Cl)cc2)nc1NCc1ccc(F)cc1	38	i	48	i	i	i
CCCCN(C)C(=O)c1cc2cc3ccc(OC)cc3nc2o1	28.9	i	79.3	i	i	i
Cc1ccc2nc3c(cc(C#N)c(=O)n3-c3nnc(SCc4ccccc4Cl)s3)c(=O)n2c1	nt	nt	nt	nt	nt	i
Oc1oc(-c2ccc(Br)cc2)nc1/C=N/c1ccccn1	54.1	i	120.0	i	i	i
O=C(CSc1nnc(Nc2ccccc2)s1)Nc1cccc(S(=O)(=O)N2CCCCC2)c1	49.5	i	57.6	i	i	i
O=P1(O)C=C(c2ccccc2)OC(c2ccccc2)=C1	67	i	146	?	i	i
Cn1c(=NC(=O)COc2ccccc2)sc2ccccc21	42	i	78	i	i	i
